According to PubChem BioAssay AID1159606 (Sanford-Burnham Center for Chemical Genomics, 2016):
Values joined by “and” are separate entries in the source; they are usually repeats but may differ in a detail not shown here. Equal values may be shown once. The whole screen tested about 360,000 compounds, of which about 7,300 (2%) were called active. The full list was thinned out, with actives kept by preference. Unmarked numbers belong to inactive results. No stated cut-off is given here; in the data, active means inhibition above about 50%; inactive means the rest.

test: blockers of TWEAK-induced Fn14 reporter activity – luciferase reporter cells, uHTS, primary screen (AID 1159606); conditions: TWEAK-stimulated Fn14 reporter cells, luciferase luminescence, 8 h; at 10 µM; stronger effect = higher value

Row | Structure (SMILES) | inhibition
1 | C=CCN(CC=C)C(=O)CN1C(=O)c2ccccc2C1=O | 15.1%
2 | Cc1cc(C)c(C)c(S(=O)(=O)N[C@@H](C)C(=O)OC(C)C(=O)NC(N)=O)c1C (some centres not stated) | 53.7% (active)
3 | CCCCn1nnnc1C1(C)CCC(=O)N1Cc1ccc(OC)c(OC)c1 (configuration not stated) | 2.84%
4 | Cc1ccc(-c2nc3ccc(Cl)cn3c2Cc2ccccc2)cc1 | -22%
5 | FC(F)(F)c1ccccc1Cc1c(-c2ccccc2)nc2c3ccccc3ccn12 | 8.37%
6 | Cc1ccc(C2Nc3ccccc3C(=O)N2CCN2CCNC2=O)cc1 (configuration not stated) | -6.92%
7 | CCc1nc2ccc(C(=O)Nc3cccc(OC)c3)cn2c1N(CCC(C)C)CCN(C)C | 15.5%
8 | C/C(=C\c1ccccc1)C1NC(=O)c2c(sc3c2CCCC3)N1 (configuration not stated) | 77% (active)
9 | CN(C)S(=O)(=O)N1CCC(Oc2cccc(C(=O)NCCCC3CCCC3)c2)CC1 | 57.2% (active)
10 | O=C1/C(=C\c2ccc([N+](=O)[O-])cc2)CS(=O)(=O)C/C1=C/c1ccc([N+](=O)[O-])cc1 | 103% (active)
11 | COC(=O)c1cc2n(n1)CCCNC2=O | -0.66%
12 | CC1=C(C)CC2C(=O)N(c3cccc4ccccc34)C(=O)C2C1 (configuration not stated) | 11.9%
13 | O=C(Nc1cc(S(=O)(=O)N2CCOCC2)ccc1N1CCOCC1)c1c(F)cccc1Cl | -8.44%
14 | Cc1ccc(Oc2cc(NC(=O)CCCn3nc(C)c([N+](=O)[O-])c3C)cc([N+](=O)[O-])c2)cc1 | 29.9%
15 | CN(C(=O)c1cccc(OC2CCN(S(=O)(=O)N(C)C)CC2)c1)C1CCOC1 (configuration not stated) | -26.3%
16 | COc1ccc(N/C=C(\C2OC(=O)c3ccccc32)[N+](=O)[O-])cc1 (configuration not stated) | 9.49%
17 | CCOc1ccc(N2C(=O)CSC2=NC#N)cc1 | 11.8%
18 | CC(=O)c1c(C)n(-c2ccc(N(C)C)cc2)c2ccc(OCC(N)=O)cc12 | 57.5% (active)
19 | CCOC(=O)C(=Cc1ccccc1)C(=O)c1ccccc1 | 98.4% (active)
20 | Cc1cccc(N=C2SC(C)CN2C(=O)CN2C(=O)NC3(CCCC3)C2=O)c1 (configuration not stated) | 5.82%
21 | CCCCn1c(N)c(N(CCOC)C(=O)CSCC(=O)Nc2cccc(C)c2)c(=O)[nH]c1=O | 4.51%
22 | CC1=NNC(=O)C1Cc1c(Cl)cccc1Cl (configuration not stated) | 4.96%

Row | Structure (SMILES) | inhibition
23 | COc1cc(C#Cc2ccc3cc(CCCO)oc(=O)c3c2)cc(OC)c1 | 18.9%
24 | COc1cc(C)c(CN2CCN(C(=O)CCC(=O)c3ccc(C)s3)CC2)cc1OC | 11.6%
25 | CCOC(=O)C1=CC[C@@H](c2ccccc2)N(S(=O)(=O)c2ccc(C)cc2)[C@H]1c1cccc(OC)c1 | 3.81%
26 | C[C@H]1[C@H]2c3nc4ccccc4n3C[C@H]1ON2C1CCCCC1 | -8.66%
27 | COc1ccc(-n2ncc3c(N4CCCc5ccccc54)ncnc32)cc1 | 58.1% (active)
28 | O=C(Nc1ccc2c(c1)CCC2)c1cccc(S(=O)(=O)Nc2ccccc2Cl)c1 | 25.9%
29 | CCCc1cc(C(=O)Nc2ccc(Cl)cn2)cs1 | 58.8% (active)
30 | Cc1cccc(CN2CCN(C3CN(Cc4cn(Cc5cc(C)cc(C)c5)nn4)S(=O)(=O)C3)CC2)c1 (configuration not stated) | 12.5%
31 | N#Cc1ccc(-c2ccc3nccn3c2)cc1 | -15.9%
32 | CCOc1ccccc1/C=N/Nc1nc2ccccc2o1 | 15.2%
33 | CCOC(=O)C1=C(CSc2nccn2C)NC(=O)NC1c1ccc(OC)cc1 (configuration not stated) | -0.26%
34 | CCc1ccc(C(CNc2nc(C(F)(F)F)nc3ccccc23)N(C)C)cc1 (configuration not stated) | 9.86%
35 | O=S1(=O)CC(N2CCN(CCO)CC2)CN1C1CCCC1 (configuration not stated) | 11.3%
36 | Cc1cnc(NC(=O)Cn2cnc3c2c(=O)n(C)c(=O)n3C)s1 | 6.18%
37 | O=C(Nc1ccc2c(c1)OCCO2)C1CCCN(c2ncccn2)C1 (configuration not stated) | 67.2% (active)
38 | COc1ccc(CC(=O)NC2CCSc3ccccc32)cc1OC (configuration not stated) | 2.41%
39 | Cc1csc(NC(=O)CSc2ccc(-c3ccc(F)cc3)nn2)n1 | -0.16%
40 | O=C(c1ccccc1)N1CCN(c2cc(-c3ccccc3)nc3cc(-c4cccc(Cl)c4)nn23)CC1 | 50.7% (active)
41 | CC(=O)N1Cc2cc(C(=O)NCc3cccc(F)c3)nc(-c3cccc(C4=CCCC4)c3)c2[C@H]1CCO | -25.9%
42 | Cc1cccc(C)c1-n1nnnc1C1(C)CCC(=O)N1CCOc1ccccc1 (configuration not stated) | -0.09%
43 | Cc1cccc(-n2c(=O)c3c(C)c(C)sc3n(CC(N)=O)c2=O)c1 | 21.1%
44 | COC(=O)c1c(C)[nH]c(C(=O)/C=C/c2ccc(Cl)cc2)c1C | -23.7%

Row | Structure (SMILES) | inhibition
45 | COc1ccccc1N1CCN(C(=O)CCS(=O)(=O)c2ccc3c(c2)NC(=O)C(C)S3)CC1 (configuration not stated) | 21.7%
46 | COC(=O)[C@H]1[C@H]2C[C@H]3c4[nH]c5ccccc5c4CCN3C[C@@H]2CC[C@@H]1O | 27.2% and 5.66%
47 | CCn1c(/C=C/c2ccc([N+](=O)[O-])o2)nc2ccccc2c1=O | 63.4% (active)
48 | Cn1nccc1C(=O)NC1CCCc2c1cnn2-c1ccc(F)cc1F (configuration not stated) | 18.5%
49 | CCCCCn1nnnc1-c1nc2cc3ccccc3cc2[nH]c1=O | -12.3%
50 | O=C(NCCC1=CCCCC1)c1ccc(Cl)c([N+](=O)[O-])c1 | -14.2%
51 | CC(NS(=O)(=O)c1ccc(Cl)cc1)C(=O)Nc1ccc2c(c1)OCCO2 (configuration not stated) | 32.7%
52 | O=C(Nc1ccccc1C(=O)N1CCOCC1)c1ccc(CSc2ccccc2)cc1 | -16.9%
53 | O=C1NC[C@@H](CCCCN2CCN(CCc3ccc(O)cc3)C(=O)C2=O)N(CC2CCCCC2)C1=O | 10.2%
54 | CCCc1nc2scc(-c3ccc(C)cc3)c2c(=O)n1N | 17.3%
55 | OC[C@@H]1CN(Cc2ccc(F)cc2)C[C@H](n2cnc3c(NC4CCCC4)ncnc32)O1 | 0.72%
56 | COc1ccc(Cc2nnc(SCC(=O)N(c3ccccc3)C(C)C)n(N)c2=O)cc1 | 4.78%
57 | Cc1cccc(C)c1NC(=O)CN1CCN(c2ccc(F)cc2)CC1 | 0%
58 | O=C(NNc1ccccc1Cl)C(O)(c1cccc(C(F)(F)F)c1)c1cccc(C(F)(F)F)c1 | 74.5% (active)
59 | COc1cc(NC(=S)N2CCCC(C)C2)c(OC)cc1Cl (configuration not stated) | 12.8%
60 | Cc1ccc(S(=O)(=O)N(CC(=O)Nc2cccc([N+](=O)[O-])c2)Cc2ccc(Cl)cc2)cc1 | 51.2% (active)
61 | COc1ccc(CNC(=O)C[C@H]2C[C@H](C(=O)N3CCOCC3)[C@@]3(CCC4CCCC4)c4[nH]c5ccc(Cl)cc5c4CCN3C2=O)cc1OC | 60.6% (active)
62 | CCN(C(=O)CSc1nnnn1-c1ccccc1OC)C1CCS(=O)(=O)C1 (configuration not stated) | 3.05%
63 | CCOc1ccc(N/C=C/C(=O)c2ccccc2)cc1 | 70.8% (active)
64 | CC(=O)OCCN(CCCn1c(-c2ccncc2)nc2ccccc21)c1nc(-c2ccc(C)cc2)cs1 | 4.36%
65 | CCCc1ccc(OCCNC(=O)c2ccccc2Br)cc1 | -12.5%
66 | CCN(CCCNC(=O)CCn1c(=O)[nH]c2ccsc2c1=O)c1ccccc1 | -1.46%

Row | Structure (SMILES) | inhibition
67 | CC(=O)N1CCCc2cc(S(=O)(=O)CCC(=O)N3CCN(c4ccccc4)CC3)ccc21 | -26.2%
68 | Cc1c(NC(=O)c2cc(-c3ccc(Br)cc3)on2)c(=O)n(-c2ccccc2)n1C | 10.9%
69 | COC(=O)C1=C(C(=O)OC)[C@@H]2N(C)c3ccccc3[C@@]23C[C@@H](C(=O)OC)N(C(C)=O)C3=N1 | -3.56%
70 | CC(=O)Nc1ccc(S(=O)(=O)N2CCC(C(=O)N[C@@H](Cc3ccccc3)C(=O)O)CC2)cc1 | -3.83%
71 | O=C(Cn1cnc2cc([N+](=O)[O-])ccc2c1=O)NC(=O)NCc1ccccc1 | -1.13%
72 | CC1(C(=O)NS(=O)(=O)c2ccc3ccccc3c2)CCN1C(=O)C1(c2ccc(Cl)cc2)CCC1 (configuration not stated) | 17.7%
73 | COC(=O)c1ccc2nc(-c3cccc(Br)c3)c(Cc3ccccc3C(F)(F)F)n2c1 | -11.5%
74 | COc1cc2c(C(=O)O)c(C)n(C)c2c2ccccc12 | 14%
75 | COc1cc(N2C(=O)c3ccccc3C2=O)c(Cl)cc1C(=O)OCC(=O)N1CCOCC1 | 16.7%
76 | Cc1cccc(C(=O)Nc2nnc(S(=O)(=O)N3CCCCCC3)s2)c1 | -46.1%
77 | Cc1nnc(OCC(=O)NCCC2=CCCCC2)c2ccccc12 | 8.22%
78 | O=C(NCCOc1ccccc1)c1ccccc1F | 30.7%
79 | CSc1ccc(Cl)c(C(=O)OCC(=O)N2CC(C)OC(C)C2)c1 (configuration not stated) | 3.56%
80 | O=C(/C(=C/c1cccc(Cl)c1)c1nc2ccccc2[nH]1)c1ccccc1 | 72.2% (active)
81 | Cc1ccn2c(-c3csc(Nc4ccc(C(=O)O)cc4)n3)c(C)nc2c1 | 21.8%
82 | O=C1CCC(=O)N(O)CCCCCNC(=O)CCC(=O)N(O)CCCCCNC(=O)CCC(=O)N(O)CCCCCN1 | -10.8%
83 | CNC(=S)N/N=C/c1ccc(N2CCOCC2)s1 | 7.48%
84 | O=C(NCc1cccnc1)c1cc(C2CCCN(C(=O)C3CCCCC3)C2)on1 (configuration not stated) | -5.87%
85 | CC(OC(=O)/C=C/c1ccccc1)C(=O)NC1CCCCC1C (configuration not stated) | -1.03%
86 | COc1ccc(C(=O)Nc2ccccc2C(=O)N/N=C/c2ccc(O)c(OC)c2)cc1 | 103% (active)
87 | CCc1ccccc1NC(=O)c1cc(-c2ccc3c(c2)OCO3)on1 | -6.05%
